In PubChem BioAssay AID588463 (National Center for Advancing Translational Sciences (NCATS), 2011):
In all, about 1,200 compounds went through this assay and about 15 (1%) were called active. Another 7% or so got no clear call; they are omitted. Shown is part of a subset that was picked to be rich in actives. A number with no mark means an inactive call. The call rests on the fitted dose curve; in most records, active means well fitted activation curve with a large enough effect; inconclusive means small, poorly fitted or top-dose-only effect; inactive means flat fitted curve, though single readings scatter.

Target: Beta-2 adrenergic receptor (Homo sapiens) (UniProt P07550)
Sequence (P07550 whole entry, looked up): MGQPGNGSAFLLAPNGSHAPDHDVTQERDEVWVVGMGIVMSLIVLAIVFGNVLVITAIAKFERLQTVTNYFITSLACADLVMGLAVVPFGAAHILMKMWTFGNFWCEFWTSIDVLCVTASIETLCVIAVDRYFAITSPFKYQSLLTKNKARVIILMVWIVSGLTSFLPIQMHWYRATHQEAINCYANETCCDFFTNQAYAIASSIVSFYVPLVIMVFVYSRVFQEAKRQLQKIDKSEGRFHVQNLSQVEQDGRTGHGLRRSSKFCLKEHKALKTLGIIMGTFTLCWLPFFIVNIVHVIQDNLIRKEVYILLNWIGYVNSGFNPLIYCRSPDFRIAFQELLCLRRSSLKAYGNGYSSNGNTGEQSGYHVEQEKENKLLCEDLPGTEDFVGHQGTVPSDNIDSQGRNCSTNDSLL
Test: qHTS assay of beta-arrestin-biased ligands of beta2-adrenergic receptor: Hit Validation;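 on activation: plate controls were DMSO for no effect and maximal isoproterenol or metaproterenol response for full effect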
Conditions: cell-based beta-arrestin recruitment to beta2AR; Potency: activation; series mostly up to 46.1 µM; activation: at the top concentration
Source text: The concept of biased agonism is an emerging concept of molecular pharmacology which proposes that seven transmembrane receptors (7TMRs) or G protein-coupled receptors (GPCRs), exist in multiple signaling conformations and complexes and that ligands (either agonists or antagonists) can induce signaling biased responses for distinct signal transduction cascades.
Furthermore, accumulating evidence over the last decade has drawn attention to a novel function of beta-arrestins as signal transducers that scaffold various signaling molecules upon activation of 7TMRs. […] This beta-arrestin-biased signaling presumably leads to distinct physiological outcomes from those by G protein activation.
Additionally, the active receptor conformations which […] on this beta-arrestin signaling are likely different from those activating G protein signaling
The goal of this screening project will be to discover and optimize novel beta-arrestin-biased ligands for beta2-AR signaling. A luminescent cell-based assay for beta2-AR-mediated agonism, known as the Tango assay, has been validated in which ligand binding of a recombinant beta2-AR and subsequent recruitment of a recombinant beta-arrestin lead to the release of the transcriptional activator tTA, which upregulates transcription of a tTA-responsive luciferase gene.
NIH Molecular Libraries Probe Production Network [MLPCN]
NIH Chemical Genomics Center [NCGC]
PI: Bryan Roth (UNC) and Bob Lefkowitz (Duke)
NCGC Assay Protocol Summary:
Tango cells were dispensed into white, solid, tissue-culture-treated 1536-well plates at 1500 cells/well in DMEM, containing 1% fetal bovine serum (FBS). Then, 23 nL of compounds or DMSO were delivered to each well using a pin tool. Plates were incubated at 37 degrees C, 5% CO2 for 18 hr. Then 2.5 uL luminescent substrate mix (in-house prepared: 150 mM Tris-Cl, pH 7.6, 3 mM MgCl2, 1% Triton X-100, 5 mM DTT, 0.5 mM CoA, 0.15 mM ATP, 0.44 mM D-luciferin, final concentrations) was added to each well. Plates were then incubated for 15 minutes at room temperature, and subsequently measured on a ViewLux plate reader for luminescent signal using a clear filter with a 10 second exposure and 2x binning. The %Activity was determined from the corrected luminescence values.
Concentration-response curves were fitted to the signals arising from the resulting luminescence. The concentration-effect curves were then classified based on curve quality (r2), response magnitude and degree of measured activity, and compounds were subsequently categorized based on their curve class.
Keywords: biased agonism, beta2-AR, beta-arrestin, GPCR, 7TMR, Tango, luminescence, MLSMR, MLPCN, NIH Roadmap, qHTS, NCGC
Potency means the concentration at half of the fitted maximal effect.

SMILES | activation [%] | Potency
C/C(=N\NC(=S)NC(C)C)c1ccccc1 | -3.07 | –
S=C(NCc1ccccn1)Nc1ccc(Cl)c(Cl)c1 | -3.46 | –
Cc1ccccc1NC(=O)c1c([N+](=O)[O-])c(C(C)(C)C)nn1C | -1.26 | –
C/C=C/C=N/NC(=O)CN(c1ccc(Br)cc1)S(=O)(=O)c1ccccc1 | -3.32 | –
O=[N+]([O-])c1ccc(OCC(O)CN(C2CCCCC2)C2CCCCC2)cc1 (stereo not drawn) | -0.892 | –
CC(NC(=O)NNC(N)=S)(C(F)(F)F)C(F)(F)F | -2.46 | –
COc1ccccc1-[n+]1c(C)cc(/C=C2\Sc3ccccc3N2C)cc1C | 4.51 | –
Cc1ccc(-n2c(SCC(=O)NCc3ccco3)nc3c(sc4ccccc43)c2=O)cc1 | – | 13 µM (active)
CNC(=S)N/N=C/c1c(C)cccc1Cl | -3.5 | –
O=C(Oc1c(Cl)cc(Cl)c2cccnc12)c1cccs1 | -2.15 | –
Cc1cccc(NNC(=S)Nc2c(C)cccc2C)c1 | -0.528 | –
CN1CCN(c2ccc(C(F)(F)F)cc2NC(=O)c2ccco2)CC1 | -3.16 | –
COc1ccc(Cl)cc1C(Nc1cccnc1)c1ccc2cccnc2c1O (stereo not drawn) | – | 16.4 µM (active)
O=c1ccc(S(=O)(=O)N2CCCC2)c[nH]1 | -1.52 | –
CCc1cc(=O)oc2cc3occ(C)c3cc12 | -1.07 | –
O=C(Oc1c(CN2CCOCC2)cc(Cl)c2cccnc12)c1ccccc1Br | 7.38 | –
COc1ccc(N2C(=O)C3C(C2=O)C(C(=O)c2ccccc2)N2CCCC32)cc1 (stereo not drawn) | -0.0662 | –
CC(=O)O[C@H]1C2OC(=O)C(C)=C2[C@@H]2OC(=O)[C@]3(CCC4OC41C)OC23 (stereo partly drawn) | -1.78 | –
CC(=O)Nc1nonc1NC(=O)CSc1nc2ccccc2o1 | -7.81 | –
CCOC(=O)C1=C(C)N=c2s/c(=C3/C(=O)Nc4ccccc43)c(=O)n2C1c1ccc(C)cc1 (stereo not drawn) | -2.56 | –
N#CC[C@H](Cc1ccccc1)N1CC[C@@H](O)CCC1=O | -0.52 | –
Cc1c(C(=O)OC2CCC(C)CC2)[nH]c2c1C(=O)CCC2 (stereo not drawn) | -0.463 | –
Cc1ccc(C2(C)NC(=O)N(CC(=O)c3ccc4c(c3)OCCO4)C2=O)cc1 (stereo not drawn) | 4.6 | –
COC(=O)C1=C(C)NC(=S)NC1c1ccc(-c2cc(Cl)ccc2Cl)o1 (stereo not drawn) | -1.05 | –

SMILES | activation [%] | Potency
S=C(N/N=C/c1ccc(Cl)c(Cl)c1)Nc1ccccc1Cl | -4.07 | –
O=C(COC(=O)c1cc(=O)c2ccccc2o1)Nc1ccc2ccccc2c1 | -3.15 | –
Cc1ccc(C2C3=C(CC(C)(C)CC3=O)NC3=C2C(=O)c2ccccc23)cc1 (stereo not drawn) | 0.4 | –
CCC(NC(C)C)C(O)c1ccc(O)c(O)c1 (stereo not drawn) | – | 2.06 µM (active)
Cc1ccc(SCc2cc(=O)[nH]c(/N=C(\N)Nc3ccc(C)c(C)c3)n2)cc1 | -2.5 | –
Cc1ccc2nc(N3C(=O)CNC3=S)sc2c1 | -2.5 | –
COc1ccccc1NC(=S)N/N=C1\CC(C)(C)Oc2ccc(O)cc21 | -1.77 | –
CCOc1ccc(/C=N/NC(=O)Cc2csc(Nc3cccc(C(F)(F)F)c3)n2)c(OCC)c1 | 4.88 | –
CC(c1ccccc1)n1c(-c2ccc(C(C)(C)C)cc2)n[nH]c1=S (stereo not drawn) | -2.9 | –
CCCCCOCC1CC(C/C(C)=N/NC(N)=S)C(=O)O1 (stereo not drawn) | -1.64 | –
CCOC(=O)/C(C#N)=C/Nc1ccsc1C(=O)OC | -3.19 | –
COc1ccc2c(c1)c1ncn(CCN3CCCCC3)c(=O)c1n2C | -0.19 | –
CCOc1ccccc1C1C2CCCCC2(O)CCN1C(=O)c1cccs1 (stereo not drawn) | 5.71 | –
COc1ccc(N/C=C/C(=O)C(F)(F)F)cc1 | -0.916 | –
Cc1cc(-c2n[nH]c(=S)n2/N=C/C(Cl)=C/c2ccccc2)n[nH]1 | -3.11 | –
O=C(N/N=C/C(Br)=C/c1ccccc1)c1cnccn1 | 3.91 | –
CCCC(=O)NC(c1ccc(OC)cc1)c1ccc2cccnc2c1O (stereo not drawn) | – | 4.11 µM (active)
CCCNC(=O)c1ccc(N2CCC3(CC2)CC(c2cccc(Br)c2)=NO3)c(NC(=O)c2ccc(Br)cc2)c1 | -1.42 | –
CCCCn1c(Cc2ccccc2)n[nH]c1=S | -2.41 | –
Cc1ccc(C)c(NC(=S)NNc2ccc(F)cc2F)c1 | -5.48 | –
CCOC(=O)C1CCN(Cc2cnc(Oc3ccc(N)cc3)s2)CC1 | -1.52 | –
CCCCCC1CCC(c2n[nH]c(=S)n2C)CC1 (stereo not drawn) | -5.76 | –
CCOC(=O)C1CCN(C(=O)Nc2c(-c3ccccc3)noc2C)CC1 | -2.17 | –
O=S1(=O)Nc2c(ccc3cccnc23)-c2ccccc21 | -3.15 | –

SMILES | activation [%] | Potency
COc1ccc(CN2CCCC(C(=O)c3ccc(SC)cc3)C2)cc1Cn1cccn1 (stereo not drawn) | 0.256 | –
Cc1ccc(/C=C/C(=O)c2ccccc(=O)c2O)c(C)c1 | 0.972 | –
COc1ccccc1NS(=O)(=O)c1cc(NC(=O)CNC(=O)c2ccc(C)s2)ccc1Cl | -2.81 | –
S=c1[nH]c(-c2ccccc2)cn1/N=C/c1cccs1 | -3.12 | –
CNC(=S)N/N=C1\CC(c2ccccc2)Oc2ccccc21 (stereo not drawn) | -2.26 | –
CCN(CC)C(=O)[C@H]1C[C@H](CC(=O)NCc2cccc(C(F)(F)F)c2)C(=O)N2CCc3c([nH]c4cc(-c5ccco5)ccc34)[C@]12C | 0.311 | –
O=C(O)c1ccc(C2Nc3ccccc3C(=O)N2Cc2ccccc2)cc1 (stereo not drawn) | -0.733 | –
COc1cc(CN2CCCCC2C(=O)Nc2ccc(Oc3ccccc3)nc2)ccc1O (stereo not drawn) | 6.3 | –
CCOc1ccc2nc(NC(=S)N(C)C)sc2c1 | -1.49 | –
O=c1[nH]c2c(cnn2-c2ccc(Cl)cc2)c(=O)n1-c1cccc(Cl)c1 | -4.33 | –
Oc1c(CNc2ccccc2)cc(COCc2ccccc2)c2cccnc12 | -5.03 | –
CCNC(=S)N/N=C/c1sccc1C | -3.21 | –
CCCCC(=O)NC(c1cccc([N+](=O)[O-])c1)c1c(OC(C)=O)ccc2ccccc12 (stereo not drawn) | -2.28 | –
CCCCOc1ccc(C(O)(CCC)CCN2CCOCC2)cc1 (stereo not drawn) | -1.83 | –
COCCNC(=S)N/N=C(\C)c1ccc(Cl)c(Cl)c1 | -1.6 | –
CC(C)c1nnc(NC(=O)c2cnccn2)s1 | 0.236 | –
CN1CCN(C(c2cccnc2)c2ccc3cccnc3c2O)CC1 (stereo not drawn) | -0.879 | –
CCC1CCCCN1CC(=O)Nc1cc(C)nn1-c1nc(C)cc(C)n1 (stereo not drawn) | -2.24 | –
Clc1ccc(OCc2nc(-c3ccccn3)n[nH]2)cc1 | -1.51 | –
CC1=NN(C(N)=S)C(=O)C1N=Nc1ccc([N+](=O)[O-])cc1 (stereo not drawn) | -2.82 | –
COc1ccc2ccccc2c1/C=N/NC(=S)NCCN1CCOCC1 | -2.79 | –
CCCCOc1ccc(NC(=O)CSc2cccc3cccnc23)cc1 | -0.82 | –
O=C(/C=C/c1ccc(Cl)cc1)NC(=S)Nc1ccccc1C(=O)O | 0.6 | –
Cc1ccc(C2=NOC(C)(c3nnc(-c4ccc(F)cc4)o3)C2)cc1 (stereo not drawn) | -4.53 | –

SMILES | activation [%] | Potency
COc1ccc(/C=C(\C#N)C(=O)OCC(=O)NCc2ccccc2)cc1 | -4.17 | –
Cc1ccc(N=C2NC(=O)/C(=C/C=C/c3ccco3)S2)cc1 | -2.91 | –
CN1CCN(C(=S)NC(=O)c2ccc(Br)cc2)CC1 | -0.998 | –
COc1ccc(OC)c(NC(=O)Cn2c(CCC(=O)O)ccc2-c2ccccc2)c1 | -1.92 | –
COC(=O)c1cc(Br)c(=O)n(CCc2ccc(O)cc2)c1 | -1.68 | –
CC(=O)/C(=N\Nc1ccc(Cl)cc1Cl)Sc1cccc2cccnc12 | -3.04 | –
CCc1ccc(CNc2ccc(O)cc2)cc1 | -3.25 | –
COc1ccc(-c2c(-c3ccccc3)c(C(=O)C(=O)NCCCN(C)C)n3ccc4cc(OC)c(OC)cc4c23)cc1OC | -2.83 | –
CCCn1c(Nc2nc3ccccc3n2C)nc2ccccc21 | -2.95 | –
COc1ccccc1-n1c2nc3ccccc3nc2c2c(=O)n(-c3cc(C)cc(C)c3)cnc21 | -3.64 | –
CNC(=S)N/N=C(\C)c1ccccc1 | -1.21 | –
CCOC(=O)C1=C(C)N(c2ccc(OC)cc2)C(=O)/C1=C\c1ccc(O)c(OCC)c1 | 6.03 | –
CCc1n[nH]c(=S)n1/N=C/c1ccc(N(CC)CC)cc1 | -2.67 | –
Cc1cccc(NC(=S)NC(=O)c2cccs2)n1 | -2.07 | –
CCCNC(=O)CN(c1ccccc1)S(=O)(=O)c1ccc(OC)c(OC)c1 | -3.31 | –
Cc1ccc(S(=O)(=O)Nc2cccnc2)cc1 | -2.88 | –
Cc1nnc(NC(=O)c2ccc3ccccc3c2)o1 | -1.26 | –
CCC(=O)N1CCC2(CC1)Oc1ccc(Cl)cc1C(=O)C21CC(c2ccccc2)=NO1 (stereo not drawn) | – | 20.6 µM (active)
CCCC(=O)NC(c1ccccc1OC)c1ccc2cccnc2c1O (stereo not drawn) | -3.63 | –
CNc1sc(C(=O)c2ccccc2F)c(N)c1-c1nc2ccccc2s1 | -1.71 | –
O=C(N/N=C/C(Br)=C\c1ccccc1)c1n[nH]c2c1CCC2 | 0.218 | –
